PubChem BioAssay (NCATS)
Active and inactive are the calls of the source. A call without a number means that no potency is given here. The call rests on the fitted dose curve; in most records, active means well fitted cell-killing curve with a large enough effect; inconclusive means small, poorly fitted or top-dose-only effect; inactive means flat fitted curve, though single readings scatter.
Potency means the concentration at half of the fitted maximal effect.

Assay: Cell Viability - LYMP1-002 - Assay at 24 hr (AID 993)
Conditions: LYMP1-002 lymphoblastoid cells viability; series mostly up to 92.2 µM
From the text: NIH Chemical Genomics Center [NCGC]
NIH Molecular Libraries Screening Centers Network [MLSCN]
National Institutes of Environmental Health Sciences [NIEHS]
National Toxicology Program [NTP]
We have developed a 1536-well cell-based assay for quantitative high throughput screening (qHTS) against a number of cell lines to determine in vitro cytotoxicity of small molecules. This particular assay uses a human lymphoblastoid cell line (LYMP1-002) purchased from Coriell Institute for Medical Research.
NCGC Assay Protocol Summary:
The CellTiter-Glo luminescent cell viability assay (Promega) is a homogeneous method to measure the number of viable cells in culture. The end point readout of this assay is based on quantitation of intracellular ATP, an indicator of metabolic activity, using the luciferase reaction. Luciferase catalyzes the oxidation of beetle Luciferin to oxyluciferin and light in the presence of ATP. The luminescent signal is proportional to amount of ATP present.
Using the CellTiter-Glo luminescent cell viability assay, the amount of cellular ATP was measured in the lymphoblastoid cell line with complete culture medium following compound treatment for 24 hours. The assay was performed in opaque white Kalypsys 1536-well plates. In the screen, tetraoctylammonium bromide was used as positive control. Library compounds were measured for their ability to cause acute toxicity in the cell line, as reflected by a decrease in intracellular ATP levels, in a concentration-dependent manner. […] AC50 values were determined from concentration-response data modeled with the standard Hill equation.
qHTS protocol for CellTiter Glo lymphoblastoid cellular assay
[Step] [Parameter] [Value] [Description]
1. Reagent; 5 uL; 2500 lymphoblastoid cells/well
2. Time; 5 hr; 37 C incubation
4. Controls; 23 nL; Tetraoctylammonium bromide 6.4pM to 92 uM
5. Time; 24 hr; 37 C incubation
6. Reagent; 5 uL; CellTiter Glo reagent
7. Time; 30 min; Room Temperature
8. Detection; Luminescence; Viewlux plate reader
Keywords: cell viability, cytotoxicity, lymphoblastoid cell line, luminescence, NTPHTS, NTPHTS_NCGC, NIEHS, DSSTox, MLSMR, MLSCN, NIH Roadmap, qHTS, NCGC
In the case of `CCCCCCCCOC(=O)c1ccccc1C(=O)OCCCCCCCC`, the Potency is reported as “inactive”. In the case of `O=C1CCO1`, the Potency is reported as “inactive”. For `O=[N+]([O-])c1ccc(F)c([N+](=O)[O-])c1`, the Potency was “inactive”. For `C[C@H]1CCC[C@H](O)CCCCCc2cc(O)cc(O)c2C(=O)O1`, the Potency was “inactive”. In the case of `ClCC1CO1` (stereo unspecified), the Potency is reported as “inactive”. For `CCOC(=O)c1ccccc1C(=O)OCC`, the Potency was “inactive”. With `COc1ccc2c(c1OC)C(=O)OC2C1c2cc3c(cc2CCN1C)OCO3` (stereo unspecified) the Potency was “inactive”. For `O=C1C2CC=CCC2C(=O)N1SC(Cl)(Cl)Cl` (stereo unspecified), the Potency was 7.94 µM (active). In the case of `C[C@H]1CC[C@@H]2[C@@H](C)[C@H]3[C@H](C[C@H]4[C@@H]5CC=C6CC(O[C@@H]7O[C@H](CO)[C@H](O)[C@H](O[C@@H]8O[C@H](CO)[C@@H](O)[C@H](O)[C@H]8O)[C@H]7O[C@H]7O[C@@H](C)[C@H](O)[C@@H](O)[C@H]7O)CC[C@]6(C)[C@H]5CC[C@]34C)N2C1` (stereo partly specified), the Potency is reported as 25.1 µM (active). In the case of `CC(C)(C)c1cc(O)ccc1O`, the Potency is reported as “inactive”. In the case of `O=CC=O`, the Potency is reported as “inactive”. In the case of `O=[N+]([O-])c1ccccc1`, the Potency is reported as “inactive”. With `NNC(N)=O` the Potency was “inactive”. For `ClC(Cl)(Cl)Cl`, the Potency was “inactive”. For `O=C/C=C/c1ccccc1`, the Potency was “inactive”. With `Clc1ccccc1Cl` the Potency was “inactive”. With `C[C@]12CCC(=O)C[C@@H]1CC[C@@H]1[C@@H]2CC[C@]2(C)[C@@H](O)CC[C@@H]12` the Potency was “inactive”. In the case of `[O]=[Cr](=[O])([OH])[O][Cr](=[O])(=[O])[OH]`, the Potency is reported as “inactive”. With `O=C1C=CC(=O)C=C1` the Potency was “inactive”. In the case of `Oc1cc(Cl)c(Cl)cc1Cl`, the Potency is reported as “inactive”. In the case of `C=CCN=C=S`, the Potency is reported as “inactive”. For `ClC=C(Cl)Cl`, the Potency was “inactive”. With `CC(C)Nc1ccc(Nc2ccccc2)cc1` the Potency was 31.6 µM (active). For `[Cl-].[Cl-].[Hg+2]`, the Potency was 1.26 µM (active). With `O=C(O)C(Cl)(Cl)Cl` the Potency was “inactive”. With `COC1=CC(=O)O[C@@H](/C=C/c2ccccc2)C1` the Potency was “inactive”. In the case of `S=C=S`, the Potency is reported as “inactive”. For `O=Cc1ccco1`, the Potency was “inactive”. With `[O]=[Cd]` the Potency was “inactive”. With `CCCCCl` the Potency was “inactive”. For `CC(C)CCON=O`, the Potency was “inactive”.
